Measurements taken from PubChem BioAssay (EPA / NIEHS).
Results filed as inconclusive are left out. Activity calls are given as the source filed them. How the source made its calls, unless noted: active means hit-call score of the fitted dose curve at least 0.9, where 1 is the maximum; inactive means score below 0.9.

Tests used:
[1] = biological target: Retinoic acid receptor alpha (Homo sapiens) (UniProt P10276); assay: ATG_DR5_RAR_CIS: Attagene CIS-FACTORIAL HepG2 Assay for human Retinoic Acid Receptor Alpha (RARE), DR5 submotif (AID 2282934); conditions: HepG2 Attagene cis-factorial RARE DR5 reporter, mRNA; actives raise or lower the signal
Retinoic acid receptor alpha (Homo sapiens), sequence (P10276 whole entry, looked up): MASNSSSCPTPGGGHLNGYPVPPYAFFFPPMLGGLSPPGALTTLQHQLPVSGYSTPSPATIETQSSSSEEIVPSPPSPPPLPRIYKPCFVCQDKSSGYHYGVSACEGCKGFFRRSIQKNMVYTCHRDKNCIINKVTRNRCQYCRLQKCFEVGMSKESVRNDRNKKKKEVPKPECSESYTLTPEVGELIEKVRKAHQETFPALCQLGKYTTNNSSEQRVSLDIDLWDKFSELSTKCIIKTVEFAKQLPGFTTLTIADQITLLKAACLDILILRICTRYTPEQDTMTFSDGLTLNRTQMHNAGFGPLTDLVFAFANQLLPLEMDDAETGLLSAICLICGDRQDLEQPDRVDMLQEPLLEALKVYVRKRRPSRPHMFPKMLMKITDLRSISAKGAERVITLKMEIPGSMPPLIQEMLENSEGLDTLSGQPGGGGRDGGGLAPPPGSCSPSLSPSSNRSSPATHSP
Method in brief: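 HepG2 cells transiently transfected with multiplexed reporter units under cis (DR5 RARE) promoters, so endogenous transcription factor activity is measured. After 24 h compound exposure, reporter mRNA is quantified by RT-PCR with fluorescent labelling and capillary electrophoresis; bidirectional fitting versus DMSO.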

[2] = ATG_GLI_CIS: Attagene CIS-FACTORIAL HepG2 Assay for human Zinc Finger Protein GLI1 (AID 2282945); conditions: HepG2, Attagene cis-factorial reporter mRNA, GLI element; actives raise or lower the signal
Method in brief: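 HepG2 cells transiently transfected with cis-promoter multiplexed reporter units report endogenous transcription factor activity. After 24 h chemical exposure, reporter mRNA was quantified by RT-PCR, 6-FAM labelling, HpaI digestion and capillary electrophoresis, with bidirectional fitting against DMSO.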

[3] = ATG_GRE_CIS: Attagene CIS-FACTORIAL HepG2 Assay for human Glucocorticoid Response Elements (GRE) (AID 2282947); conditions: HepG2 GRE cis-reporter, Attagene multiplex mRNA; actives raise or lower the signal
Method in brief: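 Cells (HepG2) bearing transfected cis-promoter reporter transcription units were treated with chemical for 24 hours. Reporter mRNA was measured via RT-PCR with capillary electrophoresis, and activity was fitted in both directions relative to DMSO.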

[4] = ATG_M_32_CIS: Attagene CIS-FACTORIAL HepG2 Assay for M32 Transcription Factor (Internal Marker) (AID 2282949); conditions: HepG2 Attagene cis-factorial M32 reporter, mRNA; actives raise or lower the signal;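 further: background control marker of the multiplexed CIS panel rather than a real target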
Method in brief: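 HepG2 transfectants (cis-regulated reporter transcription units) dosed 24 h. Reporter mRNA by RT-PCR plus CE, analysed as gain or loss relative to DMSO.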

[5] = ATG_MRE_CIS: Attagene CIS-FACTORIAL HepG2 Assay for human Metal Responsive Element (MRE) (AID 2282954); conditions: HepG2 MRE cis-reporter transcription, Attagene multiplex; actives raise or lower the signal
Method in brief: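 Cells were transfected with cis-promoter reporter transcription units, then dosed for 24 h. RNA was reverse-transcribed, amplified, fluorescently labelled and resolved by capillary electrophoresis, and activity was fitted in both directions relative to DMSO.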

[6] = ATG_PBREM_CIS: Attagene CIS-FACTORIAL HepG2 Assay for human Phenobarbital-responsive Enhancer Module (PBREM) (AID 2282955); conditions: HepG2 PBREM cis-reporter, Attagene multiplexed transcription; actives raise or lower the signal
Method in brief: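 Endogenous transcription factor activity was read from reporter transcripts in transiently transfected human HepG2 liver cells after 24 h dosing. RT-PCR products were fluorescently labelled, HpaI-cut and sized by capillary electrophoresis; activity fitted bidirectionally against DMSO baseline.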

[7] = ATG_RORE_CIS: Attagene CIS-FACTORIAL HepG2 Assay for human RAR-related Orphan Receptor Element (RORE) (AID 2282959); conditions: HepG2 Attagene cis-factorial RORE reporter, mRNA; actives raise or lower the signal
Method in brief: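 RORE reporter transcripts reflecting endogenous factor activity were read after 24 h compound exposure of transfected HepG2 cells, using reverse transcription, PCR, fluorescent labelling and capillary electrophoresis sizing. Gain or loss fitted against DMSO.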

[8] = biological target: Hepatocyte nuclear factor 4-alpha (Homo sapiens) (UniProt P41235); assay: ATG_HNF4a_TRANS: Attagene TRANS-FACTORIAL HepG2 Assay for human Hepatocyte Nuclear Factor 4 alpha (HNF4a) (AID 2282982; active means hit-call score of the fitted dose curve at least 0.9, where 1 is the maximum); conditions: HepG2 HNF4a transactivation reporter, mRNA readout
Hepatocyte nuclear factor 4-alpha (Homo sapiens), sequence (P41235 whole entry, looked up, the tested form may be a part): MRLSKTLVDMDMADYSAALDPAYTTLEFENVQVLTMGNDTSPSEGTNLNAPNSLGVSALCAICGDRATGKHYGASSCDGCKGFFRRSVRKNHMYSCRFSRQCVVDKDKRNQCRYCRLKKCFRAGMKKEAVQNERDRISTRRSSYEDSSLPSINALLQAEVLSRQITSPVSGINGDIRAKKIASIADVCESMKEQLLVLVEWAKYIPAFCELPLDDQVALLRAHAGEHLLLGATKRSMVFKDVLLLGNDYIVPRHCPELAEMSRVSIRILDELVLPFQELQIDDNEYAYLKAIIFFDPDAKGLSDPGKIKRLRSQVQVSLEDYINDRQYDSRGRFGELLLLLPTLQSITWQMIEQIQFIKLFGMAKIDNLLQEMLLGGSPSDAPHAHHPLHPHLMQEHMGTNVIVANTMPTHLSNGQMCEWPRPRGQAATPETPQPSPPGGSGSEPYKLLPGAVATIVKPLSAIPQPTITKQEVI
Method in brief: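 In this trans-factorial format, a chimeric HNF4a-GAL4 fusion drives a GAL4-UAS reporter in transfected HepG2 liver cells. After 24 h treatment, reporter mRNA induction is measured by RT-PCR with capillary electrophoresis, relative to DMSO.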

[9] = biological target: Nuclear respiratory factor 1 (Homo sapiens) (UniProt Q16656); assay: ATG_NRF1_CIS: Attagene CIS-FACTORIAL HepG2 Assay for human Nuclear Respiratory Factor 1 (NRF1) Orphan Gene (AID 2282987); conditions: HepG2 NRF1 cis-element reporter, Attagene multiplex; actives raise or lower the signal
Nuclear respiratory factor 1 (Homo sapiens), sequence (Q16656 whole entry, looked up): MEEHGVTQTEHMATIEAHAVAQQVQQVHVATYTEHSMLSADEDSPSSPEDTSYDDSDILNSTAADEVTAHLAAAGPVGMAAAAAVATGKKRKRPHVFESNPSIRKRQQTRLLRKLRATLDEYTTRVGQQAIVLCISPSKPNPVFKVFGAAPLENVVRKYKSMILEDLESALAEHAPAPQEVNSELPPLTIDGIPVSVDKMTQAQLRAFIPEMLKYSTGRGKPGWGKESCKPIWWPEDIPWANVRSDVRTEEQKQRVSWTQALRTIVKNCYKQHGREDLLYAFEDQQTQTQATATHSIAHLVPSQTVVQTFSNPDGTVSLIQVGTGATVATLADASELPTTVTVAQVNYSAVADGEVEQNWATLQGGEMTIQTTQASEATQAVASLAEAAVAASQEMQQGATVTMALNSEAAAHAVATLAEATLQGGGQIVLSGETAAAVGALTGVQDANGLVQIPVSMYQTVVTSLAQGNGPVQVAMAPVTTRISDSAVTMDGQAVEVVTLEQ
Method in brief: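 Endogenous NRF1-driven reporter transcription in transfected HepG2 cells after 24 h treatment. Readout: RT-PCR products, 6-FAM labelled and resolved by capillary electrophoresis; changes fitted both directions relative to DMSO.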

[10] = ATG_NF_kB_CIS: Attagene CIS-FACTORIAL HepG2 Assay for human Nuclear Factor Kappa B (NF-kB) (AID 2282991); conditions: HepG2 Attagene cis-factorial NF-kB reporter mRNA; actives raise or lower the signal
Method in brief: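 Readout is reporter transcript level, gain or loss versus DMSO, measured 24 h post-dose via RT-PCR, fluorescent labelling and capillary electrophoresis. Human HepG2 liver cells carried transiently transfected CIS reporter constructs reflecting endogenous factors.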

[11] = biological target: human Peroxisome Proliferator-activated Receptor alpha (PPARa), PPARA (gene 5465) (UniProt Q07869); assay: ATG_PPARa_TRANS: Attagene TRANS-FACTORIAL HepG2 Assay for human Peroxisome Proliferator-activated Receptor alpha (PPARa) (AID 2283001; active means hit-call score of the fitted dose curve at least 0.9, where 1 is the maximum;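 on AC50: potency for gain of reporter signal over DMSO so agonist or activator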)
human Peroxisome Proliferator-activated Receptor alpha (PPARa), PPARA (gene 5465), sequence (Q07869 whole entry, looked up): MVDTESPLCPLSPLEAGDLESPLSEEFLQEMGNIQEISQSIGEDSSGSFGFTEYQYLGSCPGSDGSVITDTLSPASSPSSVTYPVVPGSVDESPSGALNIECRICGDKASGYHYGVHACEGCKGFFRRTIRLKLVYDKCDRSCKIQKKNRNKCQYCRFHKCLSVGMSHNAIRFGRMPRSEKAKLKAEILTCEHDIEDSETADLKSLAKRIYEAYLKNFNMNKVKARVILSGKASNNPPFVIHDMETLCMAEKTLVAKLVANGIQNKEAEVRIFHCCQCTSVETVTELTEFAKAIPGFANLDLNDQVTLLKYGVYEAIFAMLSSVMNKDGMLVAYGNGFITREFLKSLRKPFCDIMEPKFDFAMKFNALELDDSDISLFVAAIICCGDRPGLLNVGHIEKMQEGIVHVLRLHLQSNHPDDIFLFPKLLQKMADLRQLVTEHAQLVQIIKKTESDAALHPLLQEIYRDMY
Method in brief: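 Cells (HepG2) are transfected with multiple reporter transcription units, exposed to chemical for 24 h, then total RNA is reverse-transcribed and amplified. Labelled products are quantified by capillary electrophoresis; induction is referenced to DMSO.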

[12] = biological target: Retinoic acid receptor RXR-alpha (Homo sapiens) (UniProt P19793); assay: ATG_RXRa_TRANS: Attagene TRANS-FACTORIAL HepG2 Assay for human Retinoid X Receptor alpha (RXRa) (AID 2283012; active means hit-call score of the fitted dose curve at least 0.9, where 1 is the maximum)
Retinoic acid receptor RXR-alpha (Homo sapiens), sequence (P19793 whole entry, looked up, the tested form may be a part): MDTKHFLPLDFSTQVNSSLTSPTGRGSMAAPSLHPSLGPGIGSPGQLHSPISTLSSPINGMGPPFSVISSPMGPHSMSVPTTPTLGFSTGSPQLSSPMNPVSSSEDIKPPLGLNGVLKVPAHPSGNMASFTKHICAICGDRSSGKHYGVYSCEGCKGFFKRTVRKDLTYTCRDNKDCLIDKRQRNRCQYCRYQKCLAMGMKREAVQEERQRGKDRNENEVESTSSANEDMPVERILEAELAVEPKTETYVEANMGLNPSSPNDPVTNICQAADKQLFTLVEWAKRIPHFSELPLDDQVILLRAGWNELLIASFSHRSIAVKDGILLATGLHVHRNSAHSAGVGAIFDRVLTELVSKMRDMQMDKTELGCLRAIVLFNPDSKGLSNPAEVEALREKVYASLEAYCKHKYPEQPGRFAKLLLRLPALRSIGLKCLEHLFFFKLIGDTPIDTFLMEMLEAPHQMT
Method in brief: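 Measures exogenous chimeric NR-GAL4 activity in transfected HepG2 liver cells after 24 h of dosing. Induced reporter mRNA was detected by RT-PCR with capillary electrophoresis, and gain of signal was analysed against DMSO.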

[13] = TOX21_p53_BLA_p2_viability: Viability Assessment in the Tox21 HCT-116 p53 Agonism Beta-lactamase Assay, Phase 2 (AID 2283591; active means hit-call score of the fitted dose curve at least 0.9, where 1 is the maximum;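 further: compound exposure lasted 16 h at 37 °C; actives lower the ATP signal meaning cytotoxicity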)
Method in brief: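 HCT-116 p53-bla cells (4000/well) rested 5 h at 37C, then received compounds in DMSO (217-fold dilution) for 16 h at 37C, 5% CO2. After the CCF4 read, CellTiter-Glo was added; ATP luminescence was read after 30 min at room temperature.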

[14] = TOX21_p53_BLA_p5_viability: Viability Assessment in the Tox21 HCT-116 p53 Agonism Beta-lactamase Assay, Phase 5 (AID 2283600; active means hit-call score of the fitted dose curve at least 0.9, where 1 is the maximum)
Method in brief: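 Viability is taken from cellular ATP content, measured by luciferase luminescence in the same wells after the beta-lactamase ratio read. Cells are seeded at 4000 per well and exposed to DMSO-dissolved compounds, diluted 217-fold, for 16 h.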

[15] = biological target: Hepatocyte nuclear factor 3-beta (Homo sapiens) (UniProt Q9Y261); assay: ATG_FoxA2_CIS: Attagene CIS-FACTORIAL HepG2 Assay for human Forkhead box A2 (FOXA2) (AID 2282942); conditions: HepG2 cis-reporter transcription factor activity, 24 h; actives raise or lower the signal
Hepatocyte nuclear factor 3-beta (Homo sapiens), sequence (Q9Y261 whole entry, looked up): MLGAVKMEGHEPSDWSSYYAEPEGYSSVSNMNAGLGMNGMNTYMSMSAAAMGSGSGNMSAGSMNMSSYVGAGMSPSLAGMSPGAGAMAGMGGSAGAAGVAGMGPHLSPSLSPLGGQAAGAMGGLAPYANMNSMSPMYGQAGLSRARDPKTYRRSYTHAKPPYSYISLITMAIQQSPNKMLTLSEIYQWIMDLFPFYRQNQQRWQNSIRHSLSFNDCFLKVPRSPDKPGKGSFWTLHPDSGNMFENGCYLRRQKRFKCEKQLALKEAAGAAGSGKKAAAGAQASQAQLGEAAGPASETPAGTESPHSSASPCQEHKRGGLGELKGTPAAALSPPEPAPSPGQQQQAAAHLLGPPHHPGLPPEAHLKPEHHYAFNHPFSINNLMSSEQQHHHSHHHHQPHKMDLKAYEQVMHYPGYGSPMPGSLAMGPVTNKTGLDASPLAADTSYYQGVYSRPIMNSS
Method in brief: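 Endogenous transcription factor activity is captured via cis-element-driven reporter transcripts in transfected HepG2. Total RNA taken at 24 h post-dosing; labelled RT-PCR products resolved by capillary electrophoresis. Gain or loss fitted versus DMSO.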

[16] = ATG_M_32_TRANS: Attagene TRANS-FACTORIAL HepG2 Assay for M32 Transcription Factor (Internal Marker) (AID 2282984; active means hit-call score of the fitted dose curve at least 0.9, where 1 is the maximum;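 further: transcript level of a background control reporter unit measured by RT-PCR and capillary electrophoresis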); conditions: HepG2 Attagene TRANS M32 internal marker reporter
Method in brief: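 After 24 h dosing of transfected HepG2 cells, total RNA was reverse-transcribed, reporter sequences PCR-amplified, 6-FAM labelled by primer extension and HpaI-digested before capillary electrophoresis. Signal increase over DMSO was fitted.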

[17] = biological target: Cellular tumor antigen p53 (Homo sapiens) (UniProt P04637); assay: TOX21_p53_BLA_p5_ratio: Tox21 HCT-116 p53 Agonism Beta-lactamase Assay, Ratio, Phase 5 (AID 2283599; active means hit-call score of the fitted dose curve at least 0.9, where 1 is the maximum)
Cellular tumor antigen p53 (Homo sapiens), sequence (P04637 whole entry, looked up): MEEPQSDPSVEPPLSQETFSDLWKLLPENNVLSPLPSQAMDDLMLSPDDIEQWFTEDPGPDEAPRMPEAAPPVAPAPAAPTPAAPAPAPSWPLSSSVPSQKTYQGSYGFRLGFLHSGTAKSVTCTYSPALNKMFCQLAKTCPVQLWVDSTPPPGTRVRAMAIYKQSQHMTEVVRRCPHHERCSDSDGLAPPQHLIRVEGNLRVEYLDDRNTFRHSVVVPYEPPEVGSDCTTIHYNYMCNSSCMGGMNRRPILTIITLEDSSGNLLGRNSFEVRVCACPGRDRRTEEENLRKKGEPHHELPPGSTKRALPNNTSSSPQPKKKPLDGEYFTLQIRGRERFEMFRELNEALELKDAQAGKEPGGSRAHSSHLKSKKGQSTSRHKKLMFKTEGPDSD
Method in brief: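 HCT-116 cells carrying a p53-inducible beta-lactamase reporter were seeded at 4000 cells/well and dosed after 5 h with compound in DMSO (217-fold dilution). After 16 h at 37C, CCF4-AM substrate was added for 2 h, and the 460/530 nm emission ratio was scored as gain-of-signal versus DMSO.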

[18] = biological target: human Retinoid X Receptor beta (RXRb), RXRB (gene 6257) (UniProt P28702); assay: ATG_RXRb_TRANS: Attagene TRANS-FACTORIAL HepG2 Assay for human Retinoid X Receptor beta (RXRb) (AID 2283013; active means hit-call score of the fitted dose curve at least 0.9, where 1 is the maximum)
human Retinoid X Receptor beta (RXRb), RXRB (gene 6257), sequence (P28702 whole entry, looked up, the tested form may be a part): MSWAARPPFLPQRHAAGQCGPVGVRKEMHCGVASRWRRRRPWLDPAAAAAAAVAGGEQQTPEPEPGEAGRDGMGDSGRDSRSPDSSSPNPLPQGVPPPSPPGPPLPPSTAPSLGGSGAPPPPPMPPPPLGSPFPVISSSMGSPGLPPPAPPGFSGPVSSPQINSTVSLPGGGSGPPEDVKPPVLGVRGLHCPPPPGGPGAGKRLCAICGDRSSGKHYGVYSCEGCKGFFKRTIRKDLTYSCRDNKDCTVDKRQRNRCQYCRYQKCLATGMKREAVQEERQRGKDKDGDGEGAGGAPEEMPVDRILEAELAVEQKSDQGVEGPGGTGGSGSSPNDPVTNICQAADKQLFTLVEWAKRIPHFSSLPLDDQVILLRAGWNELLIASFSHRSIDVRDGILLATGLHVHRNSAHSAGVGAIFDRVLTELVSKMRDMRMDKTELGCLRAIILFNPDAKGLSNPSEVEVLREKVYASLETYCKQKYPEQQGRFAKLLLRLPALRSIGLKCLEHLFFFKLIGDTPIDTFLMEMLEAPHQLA
Method in brief: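 Chimeric receptor-Gal4 activity was assessed in transiently transfected human HepG2 cells after 24 h exposure. Transcripts from GAL4-UAS reporters were quantified by fluorescent RT-PCR and capillary electrophoresis, with DMSO as negative control and baseline.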

[19] = biological target: Cellular tumor antigen p53 (Homo sapiens) (UniProt P04637); assay: TOX21_p53_BLA_p3_ratio: Tox21 HCT-116 p53 Agonism Beta-lactamase Assay, Ratio, Phase 3 (AID 2283596; active means hit-call score of the fitted dose curve at least 0.9, where 1 is the maximum)
Method in brief: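 Cells were seeded at 4000/well, rested 5 h at 37C, then dosed with DMSO compound solutions (217-fold dilution) for 16 h. CCF4-AM substrate was loaded for 2 h at room temperature, and the 460/530 nm emission ratio was fitted for gain of signal versus DMSO.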

[20] = biological target: Cellular tumor antigen p53 (Homo sapiens) (UniProt P04637); assay: TOX21_p53_BLA_p4_ratio: Tox21 HCT-116 p53 Agonism Beta-lactamase Assay, Ratio, Phase 4 (AID 2283601; active means hit-call score of the fitted dose curve at least 0.9, where 1 is the maximum)
Method in brief: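 HCT116 cells carrying an inducible beta-lactamase reporter were plated at 4000 cells/well, rested 5 h, then exposed to compounds in DMSO (217-fold dilution) for 16 h at 37C. CCF4-AM substrate was loaded 2 h at room temperature; 460/530 nm emission ratio scored gain-of-signal versus DMSO.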

Measured: AC50

c1ccc(CNc2ncnc3nc[nH]c23)cc1
not listed: [15] | [16] | [17] | [18] | [19] | [20]
inactive: all other assays above

Clc1ccccn1
not listed: [3] | [6] | [11] | [12] | [13] | [18] | [19] | [20]
inactive: all other assays above

CCC(=O)OCc1ccc(OC)cc1
not listed: [2] | [4] | [9] | [11] | [14]
inactive: all other assays above

CN1CCCC1
not listed: [3] | [4] | [14] | [18] | [19]
inactive: all other assays above

Cc1cc2nc3c(=O)[nH]c(=O)nc-3n(C[C@H](O)[C@H](O)[C@H](O)CO)c2cc1C
not listed: [5] | [9] | [16] | [17] | [18]
inactive: all other assays above

C=C1CC[C@H]2C[C@@H]1C2(C)C
inactive: [1] | [15] | [2] | [4] | [5] | [8] | [10] | [12]

CNC[C@H](O)[C@@H](O)[C@H](O)[C@H](O)CO
not listed: [3] | [8] | [12] | [18]
inactive: all other assays above

CCCCCCC(O)CCCCCCCCCCC(=O)OC (stereo not given)
active: [7] 21.8 µM | [11] 7.36 µM | [18] 53.5 µM
not listed: [5] | [9] | [19]
inactive: all other assays above

O=C1NC(=O)C2CC=CCC12 (stereo not given)
not listed: [2] | [5] | [7] | [10] | [11] | [16] | [18]
inactive: all other assays above

CC/C=C\CC1=C(C)CCC1=O
not listed: [1] | [3] | [4] | [13] | [15]
inactive: all other assays above
